Assay results reported in PubChem BioAssay AID651812 (National Center for Advancing Translational Sciences (NCATS), 2012).
Among all 2,100 compounds or so, about 650 (31%) were called active. Roughly 16% stayed inconclusive and do not appear here. Calls follow the shape of the dose curve; as a rule, active = well fitted inhibition curve with a large enough effect; inconclusive = small, poorly fitted or top-dose-only effect; inactive = flat fitted curve, though single readings scatter. This is one part of the list. Entries that show only a call come without a potency.

Assay: qHTS for inhibitors of Vif-A3G interactions: Cherry picks; also: nearly all actives have a fitted effect of over 80% in size
Settings: HeLa A3G-eYFP + Vif (tagged APOBEC3G with the HIV-1 protein that degrades it), 24 h; Potency: eYFP fluorescence increase; series mostly up to 36.9 µM
Procedure, shortened: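 HeLa cells stably expressing A3G-eYFP and Vif, cultured overnight then exposed to compounds at several concentrations for 24 hours at 37 C, 5% CO2; cellular yellow fluorescence (488 nm ex, 500-530 nm em) imaged on Acumen, MG132 positive control.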
Potency is read from the fitted curve at half-maximal effect.

Structure (SMILES) | Potency
Cc1ccc(Nc2nc(-c3cccnc3)nc3ccccc23)cc1 | inactive
CCNC(=S)N/N=C(\C)c1ccc(N2CCOCC2)cc1 | inactive
N#Cc1c(-c2ccccc2F)cc(C2CC2)nc1SCC(=O)c1cccs1 | 17.7 µM (active)
Cc1nnc(NC(=O)c2sc3nc(-c4cccs4)cc(C(F)(F)F)c3c2N)s1 | 9.2 µM (active)
CCN(C)c1ccc(/C=C/c2ccnc3ccccc23)cc1 | 20.6 µM (active)
CCCCn1c(N)c(N(Cc2ccccc2OC)C(=O)c2ccc([N+](=O)[O-])s2)c(=O)[nH]c1=O | inactive
N#CC1=C(N)Oc2cc(N)ccc2C1c1cccc(F)c1 (configuration not stated) | inactive
Fc1cccc(F)c1/C=N/NC(=S)Nc1cccnc1 | inactive
COc1ccc(NC(=O)C2(C)Cc3c(-c4cccc(C(N)=O)c4)ccnc3O2)cn1 (configuration not stated) | inactive
O=c1[nH]ncc2c3ccccc3n(Cc3cccc(Cl)c3)c12 | 23.1 µM (active)
COc1ccc(-n2cc3c(-c4cccc(Br)c4)nnc(C)c3n2)cc1 | inactive
C=C1C(=O)O[C@H]2C1CC[C@@](C)(O)C13C=CC(C)(C21)C1(C3)C(=O)O[C@@H]2C3C(C)=CCC3[C@](C)(O)C[C@H](OC(C)=O)C21 (some centres not stated) | inactive
Cc1cc(C)cc(NC(=O)/C=C/c2ccc([N+](=O)[O-])s2)c1 | 23.1 µM (active)
CC[n+]1ccc(/C=C/c2c[nH]c3ccccc23)cc1 | 14.6 µM (active)
Cc1cc(C)c(C(=O)N(CCN(C)C)CC2CCCN(Cc3ccccc3F)C2)o1 (configuration not stated) | inactive
CCN(CC)c1ccc(/C=C/c2ccccn2)cc1 | 14.6 µM (active)
C=CCN1C(=O)/C(=C\C=C2\N(C)c3ccccc3C2(C)C)SC1=S | 0.651 µM (active)
CN[C@H]1CCc2cc(OC)c(OC)c(OC)c2-c2ccc(N(C)CC(OC)OC)c(=O)cc21 | inactive
CC(C)OC(=O)c1ccc(NCc2cc(O)ccc2O)cc1Cl | inactive
Cn1nnnc1SCCNCc1cc(Br)ccc1OCc1ccccc1Cl | inactive
COc1ccc(NC(=O)C(NC(=O)/C=C\c2ccc3c(c2)OCO3)c2ccccc2)cc1 (configuration not stated) | inactive
Cc1cccc(Cn2c(=O)n(CCCC(=O)NCc3ccco3)c(=O)c3ccccc32)c1 | inactive
COC(=O)C1C2CC3c4[nH]c5cc(OC)ccc5c4CCN3CC2CC(OC(=O)CC(C)=O)C1OC (configuration not stated) | 18.4 µM (active)
CCOc1ccccc1NC(=O)Cn1nnc(C(=O)NCc2cccs2)c1N | inactive
CCN(CC)C(=O)c1sc2nc(-c3cccs3)cc(-c3ccc(Cl)cc3)c2c1N | 14 µM (active)
COc1ccc(N2C(=O)CC(Sc3nc(C)c4c(n3)CCCC4)C2=O)cc1 (configuration not stated) | inactive

Structure (SMILES) | Potency
Cc1[nH]c2ccccc2c1/C=C/c1cc[n+](C)cc1 | 4.44 µM (active)
COc1ccc(Cl)cc1NC(=O)CN(C)CC(=O)Nc1ccccc1N1CCOCC1 | inactive
COc1ccc2cc(C(=O)C3CCCN(Cc4ccccn4)C3)ccc2c1 (configuration not stated) | inactive
Cc1ccc(N2C(=O)[C@@H]3[C@H](C2=O)[C@H]2C=C(C(=O)c4ccccc4)C=CN2[C@@H]3C(=O)c2ccc(Cl)cc2)cc1 | inactive
COc1ccc(C(=O)c2sc3nc4c(c(C(F)(F)F)c3c2N)CN(C(C)=O)CC4)cc1OC | 18.4 µM (active)
CN1C/C(=C\c2ccc(N3CCOCC3)cc2)C(=O)/C(=C/c2ccc(N3CCOCC3)cc2)C1 | 18.4 µM (active)
COc1cc(-c2noc(C)c2C#Cc2ccc(N)cc2)cc(OC)c1OC | inactive
COc1cc(/C=C2/SC(=S)N(CC3CCCO3)C2=O)ccc1O (configuration not stated) | 18.4 µM (active)
CCOC(=O)c1cnc(-n2nc(C)cc2C)nc1NNc1nc(-c2ccccc2)cc(-c2ccccc2)n1 | inactive
Cc1cccc(CSc2cccc3cccnc23)c1 | inactive
COc1ccc(/C=N/n2cc(-c3ccccc3)nc2N)cc1 | inactive
COc1ccc(/C=C2\C(=O)NC(=S)N2C(=O)c2ccc(F)cc2)cc1 | 8.2 µM (active)
COC(=O)C1CCC(=O)N1C(c1ccc(OC)cc1)c1cc(OC)c(OC)c(OC)c1 (configuration not stated) | inactive
N#CC1=C(N)Oc2cc(N)ccc2C1c1ccc(F)cc1F (configuration not stated) | 18.4 µM (active)
CCOc1cc(S(=O)(=O)NCc2ccc(OC)cc2)c(OCC)cc1-n1cnnn1 | inactive
Nc1c(C(=O)N/N=C/c2ccccc2Cl)oc2nc(-c3ccccc3)cc(-c3ccco3)c12 | 5.8 µM (active)
O=C(O)c1ccccc1N/N=C/c1c(Sc2nnnn2-c2ccccc2)nc2ccccn2c1=O | 3.53 µM (active)
O=C(N/N=C/c1c[nH]c2ccccc12)C1COc2ccccc2O1 (configuration not stated) | inactive
N#C/C(=C/c1ccc2c(c1)OCO2)C(=O)Nc1ccc(O)cc1 | inactive
Cc1nc(-c2ccc(Cl)cc2)sc1C(=O)NN | inactive
N#Cc1cccc(NC(=O)CSc2ccc3c4c(cccc24)C(=O)c2ccccc2-3)c1 | 6.51 µM (active)
CC(C)(C)n1ncc2c(=O)n(CC(=O)NCc3ccc(F)cc3)cnc21 | inactive
COC(=O)c1nnn(-c2nonc2N)c1CN1CCc2ccccc21 | inactive
CCOC(=O)c1sc2cc([N+](=O)[O-])cc(SCC(C)C)c2c1N | 2.91 µM (active)
COc1cc(C2C(C#N)=C(N)Oc3cc(O)ccc32)cc(OC)c1OC (configuration not stated) | inactive
CCOC(=O)c1c(-c2ccc(OC)cc2)csc1/N=C/C1C(=O)CCCC1=O | inactive
